# Compound activity deposited in PubChem by National Center for Advancing Translational Sciences (NCATS).
# pAkt inh – Akt phosphorylation inhibition | Neuro2A IGF-stimulated pAkt S473 HTRF, 20 min; stronger effect = lower value | activity change, % for hits at 50 µM | 0.32% of 360,000 active | AID 651550; in the data active means activity change below about -80%; inconclusive means mostly about -51% to -80%
#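 Neuro2A cells in DMEM with 0.5% FBS, overnight at 37 deg C, given compound at single 50 µM final, then IGF (6 nM final) for 20 min at 37 deg C. Lysed; phospho-Akt Ser473 by HTRF after 24 h, 665/615 ratio.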
# Abeta yeast res – A-beta toxicity reversal in yeast. yeast expressing A-beta42, growth rescue, OD600, 48 h; response scale: 0% DMSO, 100% iron-clioquinol control. Potency, µM (series often up to 46.1 µM), most hits filed as activators. 0.063% of 410,000 active; further: nearly all actives have a fitted effect of over 55% in size
#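 Yeast A-beta toxicity model in growth medium with pinned compounds, 48 h at 30 C; growth read as absorbance at 600 nm. Normalized to FeCl3/clioquinol equimolar mix (positive) and DMSO (negative).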
# aSyn yeast inh – rescues yeast growth from alpha-synuclein toxicity. Yeast expressing alpha-synuclein, growth rescue, BacTiter-Glo, 24 h. Potency, µM (doses to about 46.1 µM), most hits filed as activators. 0.14% of 370,000 active; further: nearly all actives have a fitted effect of over 65% in size
#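 Rescue of yeast growth: cells expressing toxic alpha-synuclein, induced in galactose at OD600 0.02, incubated with compound 24 h at 30 C. ATP luminescence quantified growth; inhibitors of toxicity appear as activators.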
# TDP-43 yeast inh – rescues yeast growth from TDP-43 toxicity; 1.8% of 410,000 active; AID 652104; Potency, µM (highest dose often 46.1 µM), usual class: activators; TDP-43 expressing yeast growth rescue, BacTiter-Glo, 24 h; further: nearly all actives have a fitted effect of over 50% in size
#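 Galactose-induced TDP-43 yeast, OD600=0.02, compound pinned; 24 hr, 30 deg C; BacTiter-Glo luminescence for growth. Inhibitors of TDP-43 toxicity read as activators.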
# FUS yeast rescue – rescues growth of FUS-expressing yeast; Potency, µM (series often up to 76.6 µM), hits mostly activators; 0.24% of 390,000 active; S. cerevisiae FUS-expressing, growth rescue, OD600, 24 h; AID 1347120; further: nearly all actives have a fitted effect of over 55% in size
#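 Cultures pregrown in 2.5% raffinose medium are shifted to minimal medium containing 2% galactose to express toxic FUS. Compounds are tested at several concentrations. After 24hr at 30C, growth is quantified at 600 nm absorbance.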
# Numbers stand for hits; i = inactive; ? = inconclusive; nt = no result given; ! = a repeat was not active; [ ] = remark or other dose. This is a sample that favours compounds with a hit; in the whole collection about 2.3% have one here. Unless noted, the call rests on the fitted dose curve; in most records, active means well fitted curve in the direction sought with a large enough effect; inconclusive means small, poorly fitted or top-dose-only effect, or another doubt; inactive means no such curve, though single readings can be large; an effect the other way counts as inactive or inconclusive.
SMILES,pAkt inh,Abeta yeast res,aSyn yeast inh,TDP-43 yeast inh,FUS yeast rescue
Cc1cc(C)n2nc(SCc3c(F)cccc3Cl)nc2n1,i,i,i,?,i
COc1ccc(-c2cc(-c3ccccc3O)[nH]n2)cc1OC,i,i,i,13µM,i
CCc1ccc(NC(=O)CN2C(=O)C(c3ccc(Cl)cc3)=NC23CCCCC3)cc1,nt,i,nt,i,i
CC[C@]1(O)C[C@H]2CN(CCc3c([nH]c4ccccc34)[C@@](C(=O)OC)(c3cc4c(cc3OC)N(C=O)[C@H]3[C@@](O)(C(=O)OC)[C@H](OC(C)=O)[C@]5(CC)C=CCN6CC[C@]43[C@@H]65)C2)C1,nt,nt,i,nt,nt
COc1cccc(N/C=C/C(=O)c2ccc(OC)c(OC)c2)c1,i,i,?,i,i
COc1ccccc1NC(=S)NCCc1ccc(Cl)cc1,i,i,i,15.8µM,i
COc1ccc(NC(=O)C2CCC(CNS(=O)(=O)c3csc(C(N)=O)c3)CC2)cc1 (configuration not stated),nt,i,nt,i,i
Cc1ccccc1N1CCN(S(=O)(=O)c2ccccc2)CC1,i,i,i,13µM,i
Cc1nc(Oc2ccccc2)c2ccsc2n1,i,i,i,12.6µM,i
CCOC(=O)c1cc(-c2ccccc2C)n(CC2CC(c3cccc([N+](=O)[O-])c3)=NO2)n1 (configuration not stated),i,i,i,20µM,i
Cc1ccc(OCC(=O)NCC(c2ccc(Cl)cc2)N2CCCCC2)cc1 (configuration not stated),nt,i,nt,?,i
Cc1cccc(C(=O)O/N=C(\N)c2ccc(Cl)cc2)c1,i,i,i,10µM,i
CC(C)Sc1cc(N2CCCC2)nc(-c2ccccc2Cl)n1,i,i,i,14µM,i
COc1ccc(CC(=O)c2ccc(O)cc2O)cc1,i,i,i,13µM,i
COc1ccc(C2(C)NC(=O)N(Cc3cc(Cl)cc4c3OCOC4)C2=O)cc1OC (configuration not stated),i,i,i,i,35.5µM
CCOC(=O)N1CCN(c2nc(-c3ccc(F)cc3)cs2)CC1,i,i,i,20µM,i
O=C(NCc1nc2ccccc2[nH]1)C1=C[C@H](c2ccc(C(F)(F)F)cc2)C[C@H](OCc2ccc(CO)cc2)O1,i,i,i,i,25.1µM
COC(=O)Cn1ccc2cc(S(=O)(=O)N3CCCCCC3)ccc21,i,i,i,15.8µM!,i
Cc1ccc(S(=O)(=O)Nc2ccc3c(c2)C(=O)N([C@@H](C)CO)C[C@@H](C)[C@@H](CN(C)C(=O)NC2CCCCC2)OCCCC[C@H](C)O3)cc1,i,i,i,i,i
NS(=O)(=O)c1ccc(Sc2ccc3c(c2)CCC3)nc1,i,i,i,16µM,i
COC(=O)c1ccc2c(=O)n(CCc3ccc(S(N)(=O)=O)cc3)c(SCC(=O)C(C)(C)C)nc2c1,nt,i,nt,i,i
CCCCCCN1C[C@H](n2cc(COC(=O)c3ccccc3)nn2)[C@@H](O)C[C@@H]1c1ccc(C)cc1,i,i,i,35µM,?
COC(=O)[C@@]1(Cc2ccc(F)cc2)[C@H]2c3cc(C(=O)N4CCCC4)n(Cc4ccccc4)c3C[C@H]2CN1C(=O)c1ccccc1,i,i,i,i,?
COc1ccccc1-c1cc(C(F)(F)F)nc(N2CCOCC2)n1,i,i,i,22µM,i
CC(C)(C)C(=O)NC(=S)Nc1ccc(Cl)c(C(=O)O)c1,i,i,i,i[1.82 µM],i
SMILES,pAkt inh,Abeta yeast res,aSyn yeast inh,TDP-43 yeast inh,FUS yeast rescue
Nc1cc2c(cc1Cl)-c1ccc(Cl)cc1C2,i,i,i,25µM,i
COc1ccc(OC)c(Nc2nc(-c3cccs3)cs2)c1,i,i,i,15.8µM,i
COc1cccc(CNC(=O)c2ccc3oc(=O)n(Cc4ccccc4)c3c2)c1,nt,?,nt,25µM,i
S=C1NC2(CCCC2)N=C1c1ccccc1,i,nt,i,i,i
COc1ccc(CNC(=O)c2ccc3c(c2)N=C(C)c2c(C)ccc(C)c2S3)cc1,nt,i,i,12.6µM,?
Cc1cn2c(=O)c(S(=O)(=O)N3CCN(c4cc(Cl)ccc4C)CC3)c(C)nc2s1,nt,i,nt,i,i
COc1ccc(NCc2ccc([N+](=O)[O-])s2)c(OC)c1,i,i,i,10µM,nt
COc1ccc(/C=C/C(=O)NC(=S)NNC(=O)Cc2cccs2)cc1OC,i,i,i,i,i
Cc1cccc(NC(=O)c2oc3ccccc3c2NC(=O)Cc2coc3cc(C)cc(C)c23)c1,nt,i,nt,i,i
COc1ccc(Cl)cc1C1CC(=O)Nc2cc3c(cc21)OCCO3 (configuration not stated),nt,i,nt,i,i
